{"source": "PubChem BioAssay (NCATS)", "key": {"[1]": {"assay": "qHTS assay to identify inhibitors of the type 1 interferon - major histocompatibility complex class I in skeletal muscle: Counter screen cell viability and HiBit confirmation (AID 1347412); also: potency is read from the fitted curve at half-maximal effect; as to all read-outs here: nearly all actives have a fitted effect of over 60% in size", "details": "iHSKM muscle cells + IFN-b, HiBiT or CellTiter-Glo, 24 h; for activity change, negative = inhibition: at 45.9 µM (top of the series)", "summary_of_the_method": "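CRISPR HLA-B*08:01-HiBit immortalized human myoblasts (C25cl48) stimulated with 4 ng/ml IFN-beta and compounds (12-point 1:3, top 46 uM final) for 24 h at 37 C. Duplicate plates read by HiBit lytic luminescence or CellTiter Glo ATP.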"}, "[2]": {"assay": "Drug repurposing screens with cells derived from glioblastoma tumor samples (AID 1345199); also: nearly all actives have a fitted effect of over 40% in size; also: potency is read from the fitted curve at half-maximal effect", "details": "GBM patient neurospheres viability, ATP luminescence, 48 h", "summary_of_the_method": "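Four patient lines of CD133+ GBM neurospheres were screened at several concentrations; hits were retested in those lines plus three slower-growing GBM lines, using 48-hour treatment and ATP-based viability.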"}, "Tov112D": {"test_system": "Tov112D", "assay": "Primary qHTS to identify gynecologic anti-cancer compounds using libraries of approved drugs and bioactive compounds (AID 1345084); also: nearly all actives have a fitted effect of over 55% in size", "details": "Gynecologic cancer cell panel viability, ATPlite luminescence, 48 h; series mostly up to 57.5 µM", "summary_of_the_method": "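48 h compound exposure at 37 C, 5% CO2; five-point qHTS. ATPlite luminescence readout of cell ATP.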"}, "[3]": {"details": "at 45.9 µM (top of the series), tumour line B"}, "[4]": {"details": "at 46.1 µM (top of the series), tumour line C"}, "[5]": {"details": "at 45.9 µM (top of the series), tumour line D"}, "[6]": {"details": "at 46 µM (top of the series), tumour line A"}, "[7]": {"details": "at 20 µM (top of the series), tumour line C"}}, "note": "Inconclusive results are not listed. Unmarked numbers belong to inactive results. Activity calls are given as the source filed them. Calls follow the shape of the dose curve; as a rule, active = well fitted curve in the direction sought with a large enough effect; inconclusive = small, poorly fitted or top-dose-only effect, or another doubt; inactive = no such curve, though single readings can be large; an effect the other way counts as inactive or inconclusive. % is scaled to controls: 0 for no effect and ±100 for the full control effect."}
{"smiles": "OC(c1cc(C(F)(F)F)nc2c(C(F)(F)F)cccc12)C1CCCCN1", "note": "(stereo not drawn)", "values": [{"measurement": "activity change, negative = inhibition", "setting": "[1]; HiBiT", "value": -11.4, "unit": "%"}, {"measurement": "activity change, negative = inhibition", "setting": "[1]; Viability", "value": -12.8, "unit": "%"}]}
{"smiles": "CNC(=O)c1cc(COc2nnc(Nc3ccc(Cl)cc3)c3ccoc23)ccn1", "values": [{"measurement": "activity change, negative = inhibition", "setting": "[1]; Viability", "value": -24.9, "unit": "%"}]}
{"smiles": "CCC(=O)OCC(=O)[C@@]1(OC(=O)CC)[C@@H](C)C[C@@H]2[C@H]3CCC4=CC(=O)C=C[C@]4(C)[C@@]3(F)[C@@H](O)C[C@@]21C", "values": [{"measurement": "activity, negative = cell killing", "setting": "[2]; [3]", "value": -4.93, "unit": "%"}, {"measurement": "activity, negative = cell killing", "setting": "[2]; [4]", "value": 2.82, "unit": "%"}, {"measurement": "Potency", "setting": "[2]; tumour line A", "value": "11.2 µM (active)"}]}
{"smiles": "COc1cc2nccc(Oc3ccc(NC(=O)Nc4ccc(F)cc4F)c(F)c3)c2cc1OC", "values": [{"measurement": "Potency", "setting": "[1]; HiBiT", "value": "8.83 µM (active)"}, {"measurement": "Potency", "setting": "[1]; Viability", "value": "7.87 µM (active)"}]}
{"smiles": "CC(C)CN(C[C@@H](O)[C@H](Cc1ccccc1)NC(=O)O[C@H]1CO[C@H]2OCC[C@H]21)S(=O)(=O)c1ccc(N)cc1", "values": [{"measurement": "activity, negative = cell killing", "setting": "[2]; [3]", "value": -11.9, "unit": "%"}, {"measurement": "activity, negative = cell killing", "setting": "[2]; [5]", "value": -22.5, "unit": "%"}, {"measurement": "activity, negative = cell killing", "setting": "[2]; [4]", "value": -17, "unit": "%"}, {"measurement": "Potency", "setting": "[2]; tumour line A", "value": "17.8 µM (active)"}]}
{"smiles": "O=C1CN2Cc3c(ccc(Cl)c3Cl)N=C2N1", "values": [{"measurement": "activity change, negative = inhibition", "setting": "[1]; Viability", "value": -3.92, "unit": "%"}]}
{"smiles": "CN1CCN2c3ncccc3Cc3ccccc3C2C1", "note": "(stereo not drawn)", "values": [{"measurement": "activity, negative = cell killing", "setting": "[2]; [3]", "value": -0.787, "unit": "%"}, {"measurement": "activity, negative = cell killing", "setting": "[2]; [5]", "value": -14.6, "unit": "%"}, {"measurement": "activity, negative = cell killing", "setting": "[2]; [4]", "value": 14.4, "unit": "%"}]}
{"smiles": "CC(C)(C)c1nc(-c2cccc(NS(=O)(=O)c3c(F)cccc3F)c2F)c(-c2ccnc(N)n2)s1", "values": [{"measurement": "Potency", "setting": "Tov112D", "value": "inactive"}, {"measurement": "activity change, negative = inhibition", "setting": "[1]; Viability", "value": 12.8, "unit": "%"}]}
{"smiles": "CN1CCc2c(n(Cc3ccc(C(=O)NO)cc3)c3ccccc23)C1", "values": [{"measurement": "Potency", "setting": "Tov112D", "value": "inactive"}]}
{"smiles": "N#Cc1c(N(CC(=O)O)CC(=O)O)sc(C(=O)O)c1CC(=O)O", "values": [{"measurement": "activity, negative = cell killing", "setting": "[2]; [3]", "value": -0.252, "unit": "%"}, {"measurement": "activity, negative = cell killing", "setting": "[2]; [5]", "value": 0.729, "unit": "%"}, {"measurement": "activity, negative = cell killing", "setting": "[2]; [6]", "value": -24.3, "unit": "%"}, {"measurement": "activity, negative = cell killing", "setting": "[2]; [4]", "value": 4.23, "unit": "%"}]}
{"smiles": "COc1ccc(-c2cc3nccn3c(Nc3ncccc3C(N)=O)n2)cc1OC", "values": [{"measurement": "Potency", "setting": "Tov112D", "value": "inactive"}, {"measurement": "Potency", "setting": "[1]; HiBiT", "value": "7.87 µM (active)"}, {"measurement": "activity change, negative = inhibition", "setting": "[1]; Viability", "value": -22.4, "unit": "%"}]}
{"smiles": "CC(C)(CO)[C@@H](O)C(=O)NCCC(=O)O", "values": [{"measurement": "activity, negative = cell killing", "setting": "[2]; [3]", "value": 1.18, "unit": "%"}, {"measurement": "activity, negative = cell killing", "setting": "[2]; [5]", "value": -3.38, "unit": "%"}, {"measurement": "activity, negative = cell killing", "setting": "[2]; [4]", "value": -2.72, "unit": "%"}]}
{"smiles": "C[C@@H](NC(=O)c1ncnc(N)c1Cl)c1ncc(C(=O)Nc2cc(C(F)(F)F)c(Cl)cn2)s1", "values": [{"measurement": "Potency", "setting": "Tov112D", "value": "inactive"}, {"measurement": "activity change, negative = inhibition", "setting": "[1]; HiBiT", "value": -24.2, "unit": "%"}, {"measurement": "activity change, negative = inhibition", "setting": "[1]; Viability", "value": -2.15, "unit": "%"}]}
{"smiles": "N#CC(c1ccc(Cl)cc1)c1c(Cl)cc(-n2ncc(=O)[nH]c2=O)cc1Cl", "note": "(stereo not drawn)", "values": [{"measurement": "activity, negative = cell killing", "setting": "[2]; [3]", "value": -18.3, "unit": "%"}, {"measurement": "Potency", "setting": "[2]; tumour line C", "value": "16.4 µM (active)"}]}
{"smiles": "CCc1cc(-c2n[nH]c(C)c2-c2ccc3c(c2)OCCO3)c(O)cc1O", "values": [{"measurement": "activity change, negative = inhibition", "setting": "[1]; Viability", "value": -3.79, "unit": "%"}]}
{"smiles": "CC1(COc2ccc3c(c2)ncn3-c2ccc3cccc(N4CCC(N)CC4)c3n2)COC1", "values": [{"measurement": "Potency", "setting": "[1]; HiBiT", "value": "3.52 µM (active)"}, {"measurement": "Potency", "setting": "[1]; Viability", "value": "27.9 µM (active)"}]}
{"smiles": "CN(C)CCN(C)C(=O)c1ccc(NC(=O)Nc2ccc(-c3nc(N4CCOCC4)c4ccn(CC(F)(F)F)c4n3)cc2)cc1", "values": [{"measurement": "Potency", "setting": "[1]; Viability", "value": "1.11 µM (active)"}]}
{"smiles": "Clc1ccc(COC(Cn2ccnc2)c2ccc(Cl)cc2Cl)c(Cl)c1", "note": "(stereo not drawn)", "values": [{"measurement": "activity, negative = cell killing", "setting": "[2]; [7]", "value": -15.2, "unit": "%"}, {"measurement": "Potency", "setting": "[2]; tumour line A", "value": "5.62 µM (active)"}, {"measurement": "Potency", "setting": "[2]; tumour line D", "value": "14.1 µM (active)"}]}
{"smiles": "CC(C)Oc1cc(Nc2nc(N[C@@H](C)c3ccc(F)cn3)ncc2Cl)[nH]n1", "values": [{"measurement": "Potency", "setting": "[1]; HiBiT", "value": "9.91 µM (active)"}]}
{"smiles": "NCC1CCC(C(=O)O)CC1", "note": "(stereo not drawn)", "values": [{"measurement": "activity, negative = cell killing", "setting": "[2]; [7]", "value": 25.1, "unit": "%"}, {"measurement": "activity, negative = cell killing", "setting": "[2]; at 21.2 µM (top of the series), tumour line B", "value": -5.15, "unit": "%"}, {"measurement": "activity, negative = cell killing", "setting": "[2]; at 21.2 µM (top of the series), tumour line D", "value": -6.32, "unit": "%"}, {"measurement": "activity, negative = cell killing", "setting": "[2]; at 21.3 µM (top of the series), tumour line A", "value": -17.9, "unit": "%"}]}
{"smiles": "COc1ccc2nc3cc(Cl)ccc3c(Nc3cc(CN4CCCC4)c(O)c(CN4CCCC4)c3)c2n1", "values": [{"measurement": "activity change, negative = inhibition", "setting": "[1]; Viability", "value": -8.41, "unit": "%"}]}
{"smiles": "CCC[C@H](N[C@@H](C)C(=O)N1[C@@H]2CCCC[C@H]2C[C@H]1C(=O)O)C(=O)OCC", "values": [{"measurement": "activity, negative = cell killing", "setting": "[2]; [3]", "value": -14, "unit": "%"}, {"measurement": "activity, negative = cell killing", "setting": "[2]; [5]", "value": -19.1, "unit": "%"}, {"measurement": "activity, negative = cell killing", "setting": "[2]; [6]", "value": -33, "unit": "%"}, {"measurement": "activity, negative = cell killing", "setting": "[2]; [4]", "value": -16.9, "unit": "%"}]}
{"smiles": "CC[C@H]1OC(=O)[C@H](C)[C@@H](O[C@H]2C[C@@](C)(OC)[C@@H](O)[C@H](C)O2)[C@H](C)[C@@H](O[C@@H]2O[C@H](C)C[C@H](N(C)C)[C@H]2O)[C@](C)(O)C[C@H](C)C(=NOCOCCOC)[C@H](C)[C@@H](O)[C@]1(C)O", "values": [{"measurement": "activity, negative = cell killing", "setting": "[2]; [3]", "value": -8.15, "unit": "%"}, {"measurement": "activity, negative = cell killing", "setting": "[2]; [5]", "value": 4.24, "unit": "%"}, {"measurement": "activity, negative = cell killing", "setting": "[2]; [4]", "value": -6.06, "unit": "%"}]}
{"smiles": "CN1CC(=O)N2C(Cc3c([nH]c4ccccc34)[C@H]2c2ccc3c(c2)OCO3)C1=O", "note": "(stereo partly drawn)", "values": [{"measurement": "activity, negative = cell killing", "setting": "[2]; [3]", "value": -5.44, "unit": "%"}, {"measurement": "activity, negative = cell killing", "setting": "[2]; [5]", "value": -11.4, "unit": "%"}, {"measurement": "activity, negative = cell killing", "setting": "[2]; [4]", "value": -21.6, "unit": "%"}, {"measurement": "Potency", "setting": "[2]; tumour line A", "value": "11.2 µM (active)"}]}
{"smiles": "CCCCCCCCCCCCCCCC(=O)O[C@H]1[C@@H](O)[C@@H](O)[C@@H]([C@H](NC(=O)[C@@H]2C[C@@H](CCC)CN2C)[C@H](C)Cl)O[C@@H]1SC", "values": [{"measurement": "activity, negative = cell killing", "setting": "[2]; [3]", "value": -20, "unit": "%"}, {"measurement": "activity, negative = cell killing", "setting": "[2]; [5]", "value": -15.1, "unit": "%"}, {"measurement": "activity, negative = cell killing", "setting": "[2]; [4]", "value": 10.8, "unit": "%"}, {"measurement": "Potency", "setting": "[2]; tumour line A", "value": "17.8 µM (active)"}]}
{"smiles": "Cn1c(=O)c(-c2c(Cl)cccc2Cl)cc2cnc(Nc3cccc(C(=O)O)c3)nc21", "values": [{"measurement": "Potency", "setting": "Tov112D", "value": "inactive"}]}
